# Pf apPOL block – Pf-apPOL DNA polymerase inhibition. AID 1794808. actives 0.25% (n = 210,000). Recombinant Pf-apPOL, molecular beacon fluorescence, 1.5 h. inhibition, % at 10 µM
# mHTT CaM bind – mHTT-calmodulin interaction abrogation; inhibition, % at 15 µM; actives 3.6% (n = 190,000); P42858; AlphaScreen His-mHTT/GST-CaM binding, luminescence; AID 1671202
# Target sequence (P42858 whole entry, looked up, change not shown): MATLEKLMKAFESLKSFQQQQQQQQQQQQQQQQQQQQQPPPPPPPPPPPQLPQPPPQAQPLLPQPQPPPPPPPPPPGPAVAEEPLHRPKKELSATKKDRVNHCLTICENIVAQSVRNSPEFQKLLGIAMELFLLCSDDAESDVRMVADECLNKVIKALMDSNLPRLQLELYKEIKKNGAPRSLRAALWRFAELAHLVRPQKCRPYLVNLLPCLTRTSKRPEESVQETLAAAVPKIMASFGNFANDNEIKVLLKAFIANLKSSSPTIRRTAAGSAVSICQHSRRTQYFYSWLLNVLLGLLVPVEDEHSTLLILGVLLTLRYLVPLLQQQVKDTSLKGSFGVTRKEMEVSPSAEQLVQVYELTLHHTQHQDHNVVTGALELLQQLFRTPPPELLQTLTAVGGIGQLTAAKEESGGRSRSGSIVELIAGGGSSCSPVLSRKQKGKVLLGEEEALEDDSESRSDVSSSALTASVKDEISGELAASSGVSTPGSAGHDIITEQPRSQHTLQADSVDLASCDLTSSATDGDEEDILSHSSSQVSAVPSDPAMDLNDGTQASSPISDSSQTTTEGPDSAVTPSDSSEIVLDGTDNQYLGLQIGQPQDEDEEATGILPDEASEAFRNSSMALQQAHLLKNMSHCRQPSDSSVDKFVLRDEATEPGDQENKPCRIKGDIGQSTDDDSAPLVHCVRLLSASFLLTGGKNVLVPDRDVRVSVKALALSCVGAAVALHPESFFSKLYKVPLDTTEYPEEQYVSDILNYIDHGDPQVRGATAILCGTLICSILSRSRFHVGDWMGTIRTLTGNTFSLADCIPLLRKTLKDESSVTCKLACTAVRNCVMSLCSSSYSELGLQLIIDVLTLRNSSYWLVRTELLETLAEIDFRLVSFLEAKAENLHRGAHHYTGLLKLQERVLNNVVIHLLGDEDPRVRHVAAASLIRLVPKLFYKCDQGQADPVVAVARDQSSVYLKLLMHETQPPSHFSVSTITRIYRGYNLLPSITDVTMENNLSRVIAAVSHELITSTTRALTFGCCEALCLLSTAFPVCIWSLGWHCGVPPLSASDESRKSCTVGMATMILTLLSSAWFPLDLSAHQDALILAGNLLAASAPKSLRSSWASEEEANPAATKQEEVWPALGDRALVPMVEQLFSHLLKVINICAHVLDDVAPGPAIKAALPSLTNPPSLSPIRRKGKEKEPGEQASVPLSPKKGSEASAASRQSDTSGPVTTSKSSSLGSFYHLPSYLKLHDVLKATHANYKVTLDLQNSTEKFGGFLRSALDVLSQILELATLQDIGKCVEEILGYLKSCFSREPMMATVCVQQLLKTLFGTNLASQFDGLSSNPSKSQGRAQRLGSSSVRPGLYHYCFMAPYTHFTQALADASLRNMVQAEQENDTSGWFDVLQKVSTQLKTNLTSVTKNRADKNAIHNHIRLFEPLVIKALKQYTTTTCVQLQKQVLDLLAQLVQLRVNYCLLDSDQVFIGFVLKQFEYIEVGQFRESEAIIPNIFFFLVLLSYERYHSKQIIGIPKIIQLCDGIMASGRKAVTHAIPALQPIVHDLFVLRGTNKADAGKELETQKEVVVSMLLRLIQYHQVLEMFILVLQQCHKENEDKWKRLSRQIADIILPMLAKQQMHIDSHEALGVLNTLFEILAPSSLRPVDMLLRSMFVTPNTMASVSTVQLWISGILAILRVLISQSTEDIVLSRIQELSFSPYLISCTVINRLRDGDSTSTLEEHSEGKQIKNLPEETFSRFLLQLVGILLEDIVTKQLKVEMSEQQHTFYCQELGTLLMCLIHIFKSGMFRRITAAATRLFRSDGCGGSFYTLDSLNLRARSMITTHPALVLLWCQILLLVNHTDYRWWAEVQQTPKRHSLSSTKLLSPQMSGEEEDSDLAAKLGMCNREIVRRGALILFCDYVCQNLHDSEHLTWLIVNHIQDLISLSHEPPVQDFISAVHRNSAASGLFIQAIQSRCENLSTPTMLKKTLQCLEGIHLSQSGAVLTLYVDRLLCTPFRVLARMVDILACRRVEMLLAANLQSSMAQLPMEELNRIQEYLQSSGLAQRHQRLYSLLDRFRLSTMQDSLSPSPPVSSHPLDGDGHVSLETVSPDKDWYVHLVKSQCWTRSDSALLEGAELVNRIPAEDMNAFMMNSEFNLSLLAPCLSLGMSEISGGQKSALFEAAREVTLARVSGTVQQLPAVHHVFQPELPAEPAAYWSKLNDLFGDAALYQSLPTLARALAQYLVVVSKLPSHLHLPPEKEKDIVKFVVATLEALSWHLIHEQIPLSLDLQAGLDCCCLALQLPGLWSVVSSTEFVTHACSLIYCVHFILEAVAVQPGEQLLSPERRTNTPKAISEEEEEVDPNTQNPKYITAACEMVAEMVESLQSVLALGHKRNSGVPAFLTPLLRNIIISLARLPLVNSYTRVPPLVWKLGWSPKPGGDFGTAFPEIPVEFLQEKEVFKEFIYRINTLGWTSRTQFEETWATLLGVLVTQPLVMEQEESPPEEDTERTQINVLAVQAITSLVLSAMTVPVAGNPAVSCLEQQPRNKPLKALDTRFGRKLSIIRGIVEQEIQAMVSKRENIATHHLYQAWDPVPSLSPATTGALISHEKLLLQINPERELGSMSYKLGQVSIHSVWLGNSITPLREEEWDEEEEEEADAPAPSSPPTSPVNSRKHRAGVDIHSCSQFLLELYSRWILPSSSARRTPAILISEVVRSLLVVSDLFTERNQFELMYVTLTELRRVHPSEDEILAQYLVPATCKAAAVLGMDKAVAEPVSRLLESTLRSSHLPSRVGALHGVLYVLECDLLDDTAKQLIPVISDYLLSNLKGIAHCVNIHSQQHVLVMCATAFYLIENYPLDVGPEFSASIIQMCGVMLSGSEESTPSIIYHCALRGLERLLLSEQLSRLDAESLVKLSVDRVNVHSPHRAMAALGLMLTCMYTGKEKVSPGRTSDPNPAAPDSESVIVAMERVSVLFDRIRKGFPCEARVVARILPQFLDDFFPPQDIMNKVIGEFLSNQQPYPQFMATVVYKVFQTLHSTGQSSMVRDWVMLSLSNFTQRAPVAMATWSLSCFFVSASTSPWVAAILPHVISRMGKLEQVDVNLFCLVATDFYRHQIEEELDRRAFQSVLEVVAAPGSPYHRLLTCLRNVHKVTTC
# A number is an active result; - = inactive; . = no result given. Hits are enriched below; roughly 3.6% of the tested compounds scored in any of these assays. No stated cut-off is given here; in the data, active means inhibition above about 50%; inactive means the rest.
SMILES,Pf apPOL block,mHTT CaM bind
O=C(COc1ccccc1F)NCCn1nc(-c2ccco2)ccc1=O,-,-
COc1cc(OC)cc(C(=O)N2CCc3cc(OC)c(OC)cc3C2COc2ccc([N+](=O)[O-])cc2)c1 (centres undefined),-,-
CC(=O)N1CCN(c2nc3c(s2)CC(C(=O)NCCC(C)C)CC3)CC1 (centres undefined),-,-
CC(=O)N(CCC1(Cc2ccccc2)CCOC(C)(C)C1)Cc1ccccc1 (centres undefined),-,55.8
Cc1nc2c(C(=O)NCc3ccc(F)cc3)c[nH]n2c(=O)c1Cc1ccccc1F,-,-
COc1cc(/C=C2\C(=O)ON=C2C)ccc1OCc1cccc(F)c1,-,100.0
CCOc1ccccc1C(=O)N1CCc2c(c(C(=O)NCc3cccc(C)c3)nn2C)C1,-,-
O=C(CSc1nc(CC(=O)N2CCc3ccccc32)cs1)c1ccc(F)cc1,-,-
O=C(/C=C/c1ccco1)c1cccs1,-,79
Cc1cccc(NC(=O)c2cccc(-c3nc(-c4ccc(F)cc4)no3)c2)n1,-,-
Cc1ccc(C(=O)N2CCC(C(=O)NCCc3cscn3)CC2)cc1,-,-
CCn1cnc2c1c(=O)n(C1CCCCC1)c(=O)n2-c1ccccc1Cl,-,-
Cc1cc(C)cc(C(=O)Nc2cc(-c3ccccn3)no2)c1,-,-
Cc1cc(C)c(S(=O)(=O)Nc2ncccc2C)c(C)c1,99.6,-
CC(C)Cn1cc2c3c(cccc31)CN(C(=O)c1ccncc1)CC2,-,55
NC(=S)N=Nc1c2nnnc2c(NNC(N)=S)c2n[nH][nH]c12,.,100
Oc1cccc(CNc2ccc(F)c(Cl)c2)c1,-,-
COc1ccc(C)cc1NCc1ccncc1,-,-
O=c1[nH]c(-c2ccc(F)cc2)cn1-c1ccc(Br)cc1,-,-
O=C(c1ccc(F)c(F)c1)N1CCC(CCOc2ccccc2F)CC1,-,-
CN(C)C(CNC(=O)C(=O)Nc1ccc(C(F)(F)F)cc1)c1ccco1 (centres undefined),-,-
O=c1[nH]nc(SCc2ccc(F)cc2)c(=O)[nH]1,-,-
CCC(=O)N1CCc2cc(OC)c(OC)cc2C1COc1ccc(OC)cc1 (centres undefined),-,-
c1ccc(-c2nonc2-c2ccccc2)cc1,-,-
CC(C)(C)c1noc(-c2c(O)c3ccc(F)cc3[nH]c2=O)n1,-,-
SMILES,Pf apPOL block,mHTT CaM bind
CCOc1ccccc1C(=O)N1CCc2c(c(C(=O)NCc3ccc(F)cc3)nn2C)C1,-,73.3
CC(C)CC(=O)N1CCCC(c2ccnc(Nc3ccccc3)n2)C1 (centres undefined),-,71
CCCCOc1ccc(C(=O)N(c2ccc(C)c(Cl)c2)C2C=CS(=O)(=O)C2)cc1 (centres undefined),-,64
COCC(=O)N1CCCn2nc(-c3cccc(C)c3)cc2C1,-,-
C[C@H]1[C@@H](c2ccccc2)Oc2c(Cl)cccc2S(=O)(=O)N1Cc1cccc(Cl)c1,-,59
COc1ccc(-c2[nH]ncc2Oc2ccc(Cl)cc2)c(O)c1,-,65.9
O=C(Cc1cccs1)N1CCCC(c2ccnc(Nc3cccc(F)c3)n2)C1 (centres undefined),-,75
c1ccc(-c2csc(Nc3ncccn3)n2)cc1,-,-
Cc1ccc(S(=O)(=O)N=C(Nc2ccccn2)c2ccccc2)cc1,-,-
Cc1cccc(C2=NN(c3ccc(Br)cc3)[C@@H](C(=O)N3CCOC3=O)[C@@H]2c2ccc([N+](=O)[O-])cc2)c1,-,50.4
Cc1nc2c(C(=O)NCCc3ccccc3Cl)c[nH]n2c(=O)c1Cl,-,57
COc1ccc(C2(CNC(=O)C(=O)NCCc3ccccc3)CCCC2)cc1,-,-
O=C1OC(c2cccc(Cl)c2)=N/C1=C\c1cccs1,-,53.0
COc1ccc(C(=O)N2CCC(CCOc3ccccc3)CC2)c(C)c1,-,59.8
CC(c1ccccc1)N1CCN(Cc2nc3ccccc3[nH]2)CC1 (centres undefined),-,-
O=C(Nc1ccccc1)c1nc[nH]c1C(=O)Nc1ccccc1,-,-
CC(=O)N1CCN(c2nc3c(s2)CC(C(=O)NCCCc2ccccc2)CC3)CC1 (centres undefined),-,-
CC(=O)NC(C(N)=S)C(OC(C)=O)C(OC(C)=O)C(COC(C)=O)OC(C)=O (centres undefined),-,.
COc1cccc(C2=NN(C(=O)CN3CCCCC3)C(c3ccccc3C)C2)c1 (centres undefined),-,60.6
O=C(NCCN1CCOCC1)c1cn2ccccc2n1,-,-
COc1ccc(N=Cc2cc3c(cc2[N+](=O)[O-])OCO3)cc1OC,-,-
Cc1cccc(CN2Cc3cccc4c3[C@H](C=CC4)CC2=O)c1,-,100.3
CCOc1ccccc1CNC(=O)C1CCN(c2nnc(-c3ccccc3)o2)CC1,-,-
CCCC(=O)N1CCc2cc(OC)c(OC)cc2C1COc1ccc(OC)cc1 (centres undefined),-,-
O=C1C=CC(=NOC2=C(ON=C3C=CC(=O)C=C3)C(=O)c3ccccc3C2=O)C=C1,-,-
SMILES,Pf apPOL block,mHTT CaM bind
COc1cccc(NC(=O)CCC2CCN(c3cc(NC4CC4)ncn3)CC2)c1,-,-
CCOC(=O)NN=C(C(=O)OCC)C(F)(F)F,-,.
COc1cccc(CNC(=O)N2CC3CCCN3c3ccccc32)c1 (centres undefined),-,66.4
COc1ccc([N+](=O)[O-])cc1NC(=O)C1CC(=O)NC(=N)S1 (centres undefined),59,-
CCOc1cccc(CN2CCC(C(=O)N3CCN(Cc4ccccc4)CC3)CC2)c1O,-,-
CC(=O)NCC(=O)N1CCCC2(C1)Nc1ccccc1NC2=NCc1ccccc1 (centres undefined),-,-
COc1cccc(C(=O)Oc2ccc3c(c2)OC(=Cc2cc(OC)c(OC)c(OC)c2)C3=O)c1,-,-
Cc1ccc([N+](=O)[O-])cc1NC(=O)c1cccc(Cl)c1,-,-
CCOc1cc([N+](=O)[O-])c2[nH]c(C(=O)O)c(C)c2c1,-,-
O=C(NCCCN1CCCC1)c1cc2cn(C3CC3)cc2s1,107.5,99.2
O=C(NCC1(O)CCCC1)C1CCC1,-,-
Cc1c(Cl)cccc1S(=O)(=O)NCCC1CCN(C(=O)c2ccccc2)CC1,-,52.8
Cc1cccc(C)c1NC(=O)CSc1nnc(-c2cccc(N)c2)n1C,-,-
Cc1ccc(C)c(N2CCC(C(=O)Nc3cccc(Cl)c3)C2=O)c1 (centres undefined),-,-
Nc1nc2n(n1)C(c1ccccc1)CC(c1ccccc1Cl)N2 (centres undefined),-,-
COc1ccc(N=c2scc(-c3ccc(Br)cc3)n2CCO)cc1,-,59
O=C(Cn1c(N2CCCCC2)nc2ccccc2c1=O)NCc1ccc(F)cc1F,-,-
COc1ccc(CNC(=O)C2(C)CCCN(S(=O)(=O)c3ccccc3F)C2)cc1 (centres undefined),-,-
COc1ccc(-c2cc(-c3cc(C)ccc3O)[nH]n2)cc1,-,70
COc1cc(C=C2SC(=S)N(c3ccc(O)cc3)C2=O)cc(OC)c1OC,-,-
CN(C)c1ccc(/C=C2/SC(=Nc3ccccc3Cl)NC2=O)cc1,-,54
O=C(NCCc1ccccc1)N1CCCC1c1nc(-c2ccccc2)no1 (centres undefined),-,-
CCOC1=NN(c2ccc([N+](=O)[O-])cc2)C(=O)/C1=C/c1cccc(Cl)c1Cl,-,65.0
